The campaign covered roughly 5,500 compounds. About 2,000 (36%) were called active. Roughly 18% stayed inconclusive and do not appear here. Cut-off read from the data, not from the text of the source: active = normalized growth mostly below about 0.91 (no sharp cut-off); inconclusive = no clear call, values can overlap the other calls; inactive = mostly above about 0.92. The list shows a part of the results.
Assay: chemical genetic growth profiling, strain panel (AID 1159580);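 note: tested at 20 µM; growth read once vehicle control cultures reached saturation at 30 °C; 1 = growth at the plate median or of vehicle wells; lower values mean less growth of the strain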
Conditions: S. cerevisiae deletion strains, growth OD
[1] = locus YAR019C, strain CDC15, stronger effect = lower value
[2] = locus YBL105C, strain PKC1, stronger effect = lower value
[3] = locus YBR135W, strain CKS1, stronger effect = lower value
[4] = locus YBR136W, strain MEC1, stronger effect = lower value
[5] = locus YBR160W, strain CDC28, stronger effect = lower value
[6] = locus YDL017W, strain CDC7, stronger effect = lower value
[7] = locus YDL028C, strain MPS1, stronger effect = lower value
[8] = locus YDL101C, strain DUN1, stronger effect = lower value
[9] = locus YDL108W, strain KIN28, stronger effect = lower value
[10] = locus YDL132W, strain cdc53, stronger effect = lower value
[11] = locus YDL214C, strain PRR2, stronger effect = lower value
[12] = locus YDR052C, strain DBF4, stronger effect = lower value
[13] = locus YDR054C, strain cdc34, stronger effect = lower value
[14] = locus YDR226W, strain ADK1, stronger effect = lower value
[15] = locus YDR477W, strain SNF1, stronger effect = lower value
[16] = locus YER123W, strain YCK3, stronger effect = lower value
[17] = locus YER133W, strain GLC7, stronger effect = lower value
[18] = locus YFL009W, strain cdc4, stronger effect = lower value
[19] = locus YFL029C, strain CAK1, stronger effect = lower value
[20] = locus YFR003C, strain YPI1, stronger effect = lower value
[21] = locus YFR019W, strain FAB1, stronger effect = lower value
[22] = locus YFR028C, strain CDC14, stronger effect = lower value
[23] = locus YGR040W, strain KSS1, stronger effect = lower value
[24] = locus YGR052W, strain FMP48, stronger effect = lower value
[25] = locus YGR092W, strain DBF2, stronger effect = lower value
[26] = locus YHR030C, strain SLT2, stronger effect = lower value
[27] = locus YHR079C, strain IRE1, stronger effect = lower value
[28] = locus YHR082C, strain KSP1, stronger effect = lower value
[29] = locus YHR205W, strain SCH9, stronger effect = lower value
[30] = locus YIL147C, strain SLN1, stronger effect = lower value
[31] = locus YJL095W, strain BCK1, stronger effect = lower value
[32] = locus YJL128C, strain PBS2, stronger effect = lower value
[33] = locus YJL157C, strain FAR1, stronger effect = lower value
[34] = locus YJR016C, strain ILV3, stronger effect = lower value
[35] = locus YJR066W, strain TOR1 (second series), stronger effect = lower value
[36] = locus YJR066W, strain TOR1, stronger effect = lower value
[37] = locus YKL048C, strain ELM1, stronger effect = lower value
[38] = locus YKL067W, strain YNK1, stronger effect = lower value
[39] = locus YKL101W, strain HSL1, stronger effect = lower value
[40] = locus YKL193C, strain SDS22, stronger effect = lower value
[41] = locus YKL203C, strain TOR2, stronger effect = lower value
[42] = locus YLR113W, strain HOG1, stronger effect = lower value
[43] = locus YLR133W, strain CKI1, stronger effect = lower value
[44] = locus YLR403W, strain SFP1, stronger effect = lower value
[45] = locus YML070W, strain DAK1, stronger effect = lower value
[46] = locus YMR001C, strain CDC5, stronger effect = lower value
[47] = locus YMR205C, strain PFK2 (second series), stronger effect = lower value
[48] = locus YMR277W, strain FCP1, stronger effect = lower value
[49] = locus YNL006W, strain LST8, stronger effect = lower value
[50] = locus YNL020C, strain ARK1, stronger effect = lower value
[51] = locus YNL161W, strain CBK1, stronger effect = lower value
[52] = locus YNL183C, strain NPR1, stronger effect = lower value
[53] = locus YNL207W, strain RIO2, stronger effect = lower value
[54] = locus YNL222W, strain SSU72, stronger effect = lower value
[55] = locus YNL307C, strain MCK1 (second series), stronger effect = lower value
[56] = locus YOL078W, strain AVO1, stronger effect = lower value
[57] = locus YOL136C, strain PFK27, stronger effect = lower value
[58] = locus YOR061W, strain CKA2, stronger effect = lower value
[59] = locus YOR119C, strain RIO1, stronger effect = lower value
[60] = locus YOR231W, strain MKK1, stronger effect = lower value
[61] = locus YOR329C, strain SCD5, stronger effect = lower value
[62] = locus YPL031C, strain PHO85, stronger effect = lower value
[63] = locus YPL153C, strain RAD53, stronger effect = lower value
[64] = locus YPL204W, strain HRR25, stronger effect = lower value
[65] = locus YPL209C, strain IPL1, stronger effect = lower value
[66] = locus YPL256C, strain CLN2, stronger effect = lower value
[67] = locus YPR025C, strain CCL1, stronger effect = lower value
[68] = locus YPR106W, strain ISR1, stronger effect = lower value
[69] = locus YPR111W, strain DBF20, stronger effect = lower value
[70] = strain NNK1, stronger effect = lower value
[71] = strain TSCII, stronger effect = lower value

Measured: normalized growth

O=S(=O)(Nc1cccc(CCc2ccccn2)c1)c1cc(Cl)c(Cl)cc1Cl
inactive: [1] 0.982 | [2] 0.977 | [3] 0.985 | [4] 0.983 | [5] 0.966 | [6] 0.981 | [7] 0.987 | [8] 0.973 | [9] 0.983 | [10] 0.976 | [11] 0.967 | [12] 0.977 | [13] 0.979 | [14] 0.986 | [15] 0.988 | [16] 0.995 | [17] 1 | [18] 0.989 | [19] 0.976 | [20] 0.981 | [21] 0.987 | [22] 0.973 | [23] 0.98 | [24] 1.08 | [25] 1 | [26] 1.15 | [27] 1.01 | [28] 1.08 | [29] 0.963 | [30] 0.985 | [31] 1.02 | [32] 0.942 | [33] 0.98 | [34] 0.981 | [35] 0.963 | [36] 1.08 | [37] 0.97 | [38] 0.979 | [39] 0.959 | [40] 0.984 | [41] 1.05 | [42] 0.883 | [43] 0.965 | [44] 0.983 | [45] 0.95 | [46] 0.987 | [47] 0.971 | [48] 0.991 | [49] 0.992 | [50] 0.969 | [51] 0.978 | [52] 1.04 | [53] 0.985 | [54] 0.976 | [55] 0.961 | [56] 0.974 | [57] 0.952 | [58] 0.978 | [59] 1.06 | [60] 0.951 | [61] 0.983 | [62] 0.992 | [63] 0.965 | [64] 0.991 | [65] 0.976 | [66] 0.945 | [67] 0.984 | [68] 0.965 | [69] 0.955 | [70] 0.992 | [71] 0.978

O=S(=O)(Nc1cccc2nsnc12)c1cc(Cl)sc1Cl
inactive: [1] 0.948 | [2] 0.961 | [3] 0.957 | [4] 0.96 | [5] 0.962 | [6] 0.961 | [7] 0.961 | [8] 0.962 | [9] 0.961 | [10] 0.969 | [11] 0.956 | [12] 0.955 | [13] 0.95 | [14] 0.947 | [15] 0.983 | [16] 0.944 | [17] 0.938 | [18] 0.947 | [19] 0.952 | [20] 0.958 | [21] 0.938 | [22] 0.96 | [23] 0.971 | [24] 1.08 | [25] 0.87 | [26] 0.871 | [27] 0.905 | [28] 0.981 | [29] 0.933 | [30] 0.953 | [31] 0.904 | [32] 0.953 | [33] 0.967 | [34] 0.951 | [35] 0.95 | [36] 0.953 | [37] 0.916 | [38] 0.954 | [39] 0.955 | [40] 0.961 | [41] 1.02 | [42] 0.887 | [43] 0.96 | [44] 0.942 | [45] 0.947 | [46] 0.959 | [47] 0.962 | [48] 0.96 | [49] 0.959 | [50] 0.953 | [51] 0.962 | [52] 0.979 | [53] 0.957 | [54] 0.958 | [55] 0.933 | [56] 0.957 | [57] 0.94 | [58] 0.943 | [59] 1.09 | [60] 0.954 | [61] 0.961 | [62] 0.982 | [63] 0.994 | [64] 0.999 | [65] 0.96 | [66] 0.884 | [67] 0.956 | [68] 0.964 | [69] 0.947 | [70] 0.969 | [71] 0.953

O=S(=O)(Nc1cccc2cccnc12)c1cc(Cl)c(Cl)cc1Cl
active: locus YAL013W, strain DEP1, stronger effect = lower value 0.773 | locus YBR229C, strain ROT2, stronger effect = lower value 0.672 | locus YCL061C, strain MRC1, stronger effect = lower value 0.804 | locus YEL061C, strain CIN8, stronger effect = lower value 0.644 | locus YGR078C, strain PAC10, stronger effect = lower value 0.855 | [26] 0.635 | locus YHR087W, strain rtc3, stronger effect = lower value 0.517 | locus YJR075W, strain HOC1, stronger effect = lower value 0.819 | locus YKL190W, strain CNB1, stronger effect = lower value 0.652 | locus YLR039C, strain RIC1, stronger effect = lower value 0.627 | locus YLR085C, strain ARP6, stronger effect = lower value 0.583 | locus YLR262C, strain YPT6, stronger effect = lower value 0.716 | locus YML094W, strain GIM5, stronger effect = lower value 0.761 | locus YMR219W, strain ESC1, stronger effect = lower value 0.863 | locus YMR263W, strain SAP30, stronger effect = lower value 0.853 | locus YNL153C, strain GIM3, stronger effect = lower value 0.845 | locus YNL298W, strain CLA4 (second series), stronger effect = lower value 0.724 | locus YNR030W, strain Alg12, stronger effect = lower value 0.773 | locus YOL006C, strain TOP1, stronger effect = lower value 0.169 | locus YPL055C, strain LGE1, stronger effect = lower value 0.635 | locus YPL241C, strain CIN2, stronger effect = lower value 0.635
inactive: [8] 1.02 | locus YDR150W, strain NUM1, stronger effect = lower value 1.04 | locus YJR043C, strain POL32, stronger effect = lower value 0.947 | locus YLR058C, strain SHM2 (second series), stronger effect = lower value 0.951 | locus YNL322C, strain KRE1, stronger effect = lower value 0.967 | locus YPR135W, strain CTF4, stronger effect = lower value 0.807

Source: PubChem BioAssay AID1159580 (chemical genetic matrix, 2015)
